Experimental data from PubChem BioAssay (NCATS).
Inconclusive results are not listed. Entries that show only a call come without a potency. Values without a mark were called inactive. The source made the active and inactive calls. Calls come from the whole dose curve; as a rule, active = well fitted cell-killing curve with a large enough effect; inconclusive = small, poorly fitted or top-dose-only effect, or effect the other way; inactive = flat fitted curve, though single readings scatter.

These compounds were tested on OV90 (assay: Primary qHTS to identify gynecologic anti-cancer compounds using libraries of approved drugs and bioactive compounds (AID 1345084; note: nearly all actives have a fitted effect of over 55% in size)). Settings: Gynecologic cancer cell panel viability, ATPlite luminescence, 48 h; series mostly up to 57.5 µM.
Outline: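 Cells, 1,000 per well, were allowed to settle for 16 h at 37 C before compound addition. Five concentrations were tested for 48 h, and viability was read by ATPlite luminescence after 15 min at room temperature.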
Potency is the fitted concentration of half-maximal effect.

Row | Structure (SMILES) | Potency | activity change, negative = cytotoxicity
1 | CN(Cc1cccc(-c2ccncc2)c1)C(=O)Oc1ccc(-c2ccc(C(N)=O)cc2)cc1 | inactive | 
2 | CN(C(=O)C(c1ccccc1)c1ccccc1)[C@H](CN1CC[C@H](O)C1)c1ccccc1 | inactive | 
3 | C/C=C(\C)C(=O)OC1CC2C(CC=C3CC(OC4CC(OC)C(OC5CC(OC)C(OC6CC(OC)C(OC7CC(OC)C(O)C(C)O7)C(C)O6)C(C)O5)C(C)O4)CCC32C)C2(O)CCC(C(C)=O)C12C (centres undefined) |  | -21.5% [at 11.6 µM]
4 | CN=C(NS(=O)(=O)c1ccc(Cl)cc1)N1C[C@H](c2ccccc2)C(c2ccc(Cl)cc2)=N1 | inactive | 
5 | Cc1c(N[C@@H](c2nnc(-c3ccc(C#N)cc3)o2)[C@H](C)O)ccc(C#N)c1Cl | inactive | 
6 | CC12CCC3C(C1)c1c(cc(O)c(C(=O)c4ccccc4)c1OC3(C)C)O2 (centres undefined) | inactive | 
7 | C=C1C(=O)CC2OC2(C)CC2OC(=O)C(=C)C2C(O)C1OC(=O)/C(C)=C\C (centres undefined) | inactive | 
8 | CN1C(=O)[C@@H](Cc2c[nH]c3ccccc23)N=C(c2ccccc2F)c2ccccc21 | inactive | 
9 | CCCCCCC1C(=O)O[C@H](C)[C@H](NC(=O)c2cccc(NC=O)c2O)C(=O)O[C@@H](C)[C@@H]1OC(=O)CC(C)C (some centres undefined) | 355 nM (active) | 
10 | c1ccc([C@@H]2C[C@H]2NC2CCNCC2)cc1 | inactive | 
11 | CC(C)[C@H]1OC(=O)[C@H](Cc2ccccc2)N(C)C(=O)[C@@H](C(C)C)OC(=O)[C@H](Cc2ccccc2)N(C)C(=O)[C@@H](C(C)C)OC(=O)[C@H](Cc2ccccc2)N(C)C1=O | inactive | 
12 | C=C1C2(C)CC3C(C)(O)C4=CC(=O)OC(C)(C)C4=CCC3(C)C13C(=O)OC(C)C3(O)C2=O (centres undefined) | inactive | 
13 | CN(C)[C@@H]1C(=O)C(C(N)=O)=C(O)[C@@]2(O)C(=O)C3=C(O)c4c(O)ccc(Cl)c4[C@@](C)(O)C3C[C@@H]12 (some centres undefined) | inactive | 
14 | CN1CCC2=C(C1)c1ccccc1Cc1ccccc12 | inactive | 
15 | C=C(C)C(=O)O[C@H]1[C@@H]2[C@H](C)C(=O)O[C@@H]2C[C@@H](C)[C@@H]2C=CC(=O)[C@]21C | 3550 nM (active) | 
16 | CCOc1ccc(Oc2ccc(OCc3cc(F)ccc3F)cc2)c(N)c1 | inactive | 
17 | CCN1C[C@]2(COC)CC[C@H](O)[C@@]34C5C[C@@H]6[C@@H](OC)C[C@@](OC(C)=O)(C5[C@@H]6OC(C)=O)[C@H]([C@H](OC)C23)[C@@H]14 (some centres undefined) | inactive | 
18 | CC(C)[C@H](NC(=O)c1nn(Cc2ccc(F)cc2)c2ccccc12)C(N)=O | inactive | 
19 | CCCN(CCC)[C@@H]1CCc2ccc3[nH]c(C#N)cc3c2C1 | inactive | 
20 | Cc1ccc2c(c1)[C@H]1CN(C)CC[C@H]1N2C(=O)CSc1nnnn1-c1ccc(Cl)cc1 | inactive | 
21 | COC1CCCC(C)OC(=O)Cc2cc(O)cc(O)c2C(=O)C1 (centres undefined) | inactive | 
22 | C[C@]12CC[C@H](O)C[C@@H]1CC[C@@H]1[C@@H]2CC[C@]2(C)C(=O)CC[C@@H]12 | inactive | 
23 | CC(=O)OC[C@]12[C@H](OC(C)=O)C(=O)[C@@H]3[C@@H](O)[C@@]14O[C@@]3(C)COC(=O)c1cccnc1[C@@H](C)[C@H](C)C(=O)O[C@@H]([C@H](OC(C)=O)[C@@H]2OC(C)=O)[C@]4(C)O | inactive | 
24 | C#C[C@]1(O)CC[C@H]2[C@@H]3CC[C@H]4Cc5nc6nc7ccccc7n6cc5C[C@]4(C)[C@H]3CC[C@@]21C | inactive | 
25 | CN1C(=O)N(c2ccc(C#N)c(C(F)(F)F)c2)C(=O)[C@@]1(CO)c1ccccc1 | inactive | 
26 | CCCCCn1cc(C(=O)Oc2cccc3cccnc23)c2ccccc21 | inactive | 
27 | C[C@]12CC[C@H](O)C[C@@H]1CC[C@@H]1[C@@H]2CC[C@]2(C)[C@@H](C3=CC(=O)OC3)CC[C@]12O | inactive | 
28 | C[C@]12CC[C@H](O)C[C@@]1(O)CC[C@@H]1[C@@H]2CC[C@]2(C)[C@@H](c3ccc(=O)oc3)CC[C@]12O | inactive | 
29 | COC(=O)C12C(=O)C(C)(O)C(=O)C1(C)C(C)=CC1C34CCC(OC3=O)C(C)(C)C4CCC12C (centres undefined) | inactive | 
